Results reported in the supplement of paper PMC10849652.
Of roughly 7,900 targets only a part is listed; those with a hit were picked by preference. About 0.6% of all pairs of compound and target were hits.

Key:
Assay in all cases: log2 fold change, soluble protein after heating vs DMSO (PISA); higher = thermal stabilisation; K562 cells, 10 uM, 30 min; active = over 0.2 and 3.5 SD of the protein, either way, in both replicates (recomputed)
[1] = compound: CC[C@@H]1C(=O)N(C)c2cnc(Nc3ccc(C(=O)NC4CCN(C)CC4)cc3OC)nc2N1C1CCCC1
Method in brief: (§1)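 Aliquots of K562 cells (2×10^6 cells/mL) treated with 10 μM compound for 30 min were heated for 3 min over 48°C-58°C. After pooling and extraction in PBS with 0.5% NP-40 at 4°C, soluble protein from a 21,000xg, 90 min spin was quantified by TMTpro 16plex LC-MS/MS with channel sums equalised. Thermal stability is expressed against control samples, from duplicates, as a log2 fold change.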

volasertib = compound: CC[C@@H]1C(=O)N(C)c2cnc(Nc3ccc(C(=O)N[C@H]4CC[C@H](N5CCN(CC6CC6)CC5)CC4)cc3OC)nc2N1C(C)C [volasertib]
Method in brief: as §1

[2] = compound: CC[C@H](C)N1C=C(C2=C(C=C(C=C21)C3=CN=C(C=C3)N4CCNCC4)C(=O)NCC5=C(C=C(NC5=O)C)C)C
Method in brief: as §1

epoxomicin = compound: CC[C@H](C)[C@@H](C(=O)N[C@@H]([C@@H](C)O)C(=O)N[C@@H](CC(C)C)C(=O)[C@]1(CO1)C)NC(=O)[C@H]([C@@H](C)CC)N(C)C(=O)C [epoxomicin]
Method in brief: as §1

[3] = compound: CCn1c(C(=O)N(C2CC2)C2CC2)cc2c3c(ncn3C)c(Nc3cc(C)n(C)n3)nc21
Method in brief: as §1

[4] = compound: CCn1cc(-c2ccnc3[nH]c(-c4cccc(CN(C)C)c4)cc23)c(-c2ccc(NC(=O)N(C)C)cc2)n1
Method in brief: as §1

[5] = compound: CN(C)CC(=O)Nc1ccc2[nH]c(=O)c3ccccc3c2c1
Method in brief: as §1

rosiglitazone = compound: CN(CCOC1=CC=C(C=C1)C[C@H]2C(=O)NC(=O)S2)C3=CC=CC=N3 (racemic) [rosiglitazone]
Method in brief: as §1

[6] = compound: CN1C2=C(C3=C1C(=O)N(N=C3)CC4=CC(=CC=C4)N)SC(=C2)S(=O)C
Method in brief: as §1

[7] = compound: CN1CCC(CNc2ccc3ncc(-c4cccc(OC(F)(F)F)c4)n3n2)CC1
Method in brief: as §1

saracatinib = compound: CN1CCN(CCOc2cc(OC3CCOCC3)c3c(Nc4c(Cl)ccc5c4OCO5)ncnc3c2)CC1 [saracatinib]
Method in brief: as §1

sotrastaurin = compound: CN1CCN(c2nc(C3=C(c4c[nH]c5ccccc45)C(=O)NC3=O)c3ccccc3n2)CC1 [sotrastaurin]
Method in brief: as §1

alvocidib = compound: CN1CC[C@H](c2c(O)cc(O)c3c(=O)cc(-c4ccccc4Cl)oc23)[C@H](O)C1 [alvocidib]
Method in brief: as §1

Tubastatin A = compound: CN1CCc2c(c3ccccc3n2Cc2ccc(C(=O)NO)cc2)C1 [Tubastatin A]
Method in brief: as §1

[8] = compound: CNC(=O)C1=CC=CC=C1NC2=NC(=NC=C2Cl)NC3=C(C=C(C=C3)N4CCOCC4)OC
Method in brief: as §1

defactinib = compound: CNC(=O)c1ccc(Nc2ncc(C(F)(F)F)c(NCc3nccnc3N(C)S(C)(=O)=O)n2)cc1 [defactinib]
Method in brief: as §1

rucaparib = compound: CNCc1ccc(-c2[nH]c3cc(F)cc4c3c2CCNC4=O)cc1 [rucaparib]
Method in brief: as §1

[9] = compound: CNc1nc(-c2ccc3c(N)n[nH]c3c2)cc(N2C[C@@H](C(=O)NC3CCCCC3)CC[C@H]2C)n1
Method in brief: as §1

encorafenib = compound: COC(=O)N[C@@H](C)CNc1nccc(-c2cn(C(C)C)nc2-c2cc(Cl)cc(NS(C)(=O)=O)c2F)n1 [encorafenib]
Method in brief: as §1

[10] = compound: COC(=O)[C@H](CCSC)NC(=O)C1=C(C=C(C=C1)NC[C@H](CS)N)C2=CC=CC=C2
Method in brief: as §1

Measured: log2 fold change

NSDHL (UniProt Q15738)
Sequence of UniProt Q15738 (Q15738 whole entry, looked up): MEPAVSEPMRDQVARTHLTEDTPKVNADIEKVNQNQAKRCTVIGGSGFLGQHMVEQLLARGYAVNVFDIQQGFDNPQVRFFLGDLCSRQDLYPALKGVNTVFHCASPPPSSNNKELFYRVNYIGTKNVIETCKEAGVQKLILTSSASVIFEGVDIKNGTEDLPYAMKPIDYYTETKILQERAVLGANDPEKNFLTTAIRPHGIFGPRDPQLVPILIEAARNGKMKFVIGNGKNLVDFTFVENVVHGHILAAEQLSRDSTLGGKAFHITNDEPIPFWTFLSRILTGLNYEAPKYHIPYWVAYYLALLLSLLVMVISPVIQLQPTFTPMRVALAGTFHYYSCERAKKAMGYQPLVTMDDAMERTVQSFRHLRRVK
inactive: [1] -0.005 | volasertib 0.084 | [2] 0.105 | epoxomicin -0.004 | [3] 0.08 | [4] -0.018 | [5] 0.012 | rosiglitazone 0.002 | [6] -0.193 | [7] -0.001 | saracatinib -0.07 | sotrastaurin 0.043 | alvocidib -0.051 | Tubastatin A -0.004 | [8] 0.072 | defactinib -0.037 | rucaparib -0.094 | [9] 0.041 | encorafenib -0.019 | [10] -0.021

NMT1 (UniProt P30419)
Sequence of UniProt P30419 (P30419 whole entry, looked up): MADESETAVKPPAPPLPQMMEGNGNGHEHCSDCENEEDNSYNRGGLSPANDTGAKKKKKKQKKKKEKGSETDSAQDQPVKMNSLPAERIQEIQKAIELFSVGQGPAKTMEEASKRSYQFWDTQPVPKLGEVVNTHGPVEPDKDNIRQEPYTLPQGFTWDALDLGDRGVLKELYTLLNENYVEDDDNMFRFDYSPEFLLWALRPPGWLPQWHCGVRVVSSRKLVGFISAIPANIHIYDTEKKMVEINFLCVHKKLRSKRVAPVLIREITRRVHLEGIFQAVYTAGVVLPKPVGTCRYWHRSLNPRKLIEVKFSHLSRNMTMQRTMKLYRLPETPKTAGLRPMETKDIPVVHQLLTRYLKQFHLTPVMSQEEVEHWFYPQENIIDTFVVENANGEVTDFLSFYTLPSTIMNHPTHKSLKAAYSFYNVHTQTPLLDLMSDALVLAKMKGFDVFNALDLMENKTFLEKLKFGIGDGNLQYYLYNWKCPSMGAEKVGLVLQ
inactive: [1] 0.028 | volasertib -0.21 | [2] 0.036 | epoxomicin 0.014 | [3] 0.016 | [4] -0.028 | [5] -0.022 | rosiglitazone -0.073 | [6] 0.007 | [7] -0.097 | saracatinib -0.046 | sotrastaurin 0.019 | alvocidib 0.001 | Tubastatin A -0.029 | [8] -0.003 | defactinib 0.015 | rucaparib -0.009 | [9] 0.013 | encorafenib -0.002 | [10] 0.024

NTMT1 (UniProt Q9BV86)
Sequence of UniProt Q9BV86 (Q9BV86 whole entry, looked up): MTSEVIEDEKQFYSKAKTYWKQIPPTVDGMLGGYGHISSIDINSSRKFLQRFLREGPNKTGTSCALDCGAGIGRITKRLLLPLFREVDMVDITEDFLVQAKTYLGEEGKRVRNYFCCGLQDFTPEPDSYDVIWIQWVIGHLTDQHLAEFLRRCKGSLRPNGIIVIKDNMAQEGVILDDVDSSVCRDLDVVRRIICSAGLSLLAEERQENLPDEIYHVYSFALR
inactive: [1] -0.047 | volasertib -0.004 | [2] 0.051 | epoxomicin 0.092 | [3] 0.005 | [4] -0.141 | [5] 0.081 | rosiglitazone -0.022 | [6] -0.037 | [7] 0.099 | saracatinib -0.048 | sotrastaurin 0.055 | alvocidib -0.104 | Tubastatin A -0.071 | [8] -0.032 | defactinib -0.081 | rucaparib 0.169 | [9] 0.184 | encorafenib 0.06 | [10] -0.157

NUP205 (UniProt Q92621)
Sequence of UniProt Q92621 (Q92621 whole entry, looked up): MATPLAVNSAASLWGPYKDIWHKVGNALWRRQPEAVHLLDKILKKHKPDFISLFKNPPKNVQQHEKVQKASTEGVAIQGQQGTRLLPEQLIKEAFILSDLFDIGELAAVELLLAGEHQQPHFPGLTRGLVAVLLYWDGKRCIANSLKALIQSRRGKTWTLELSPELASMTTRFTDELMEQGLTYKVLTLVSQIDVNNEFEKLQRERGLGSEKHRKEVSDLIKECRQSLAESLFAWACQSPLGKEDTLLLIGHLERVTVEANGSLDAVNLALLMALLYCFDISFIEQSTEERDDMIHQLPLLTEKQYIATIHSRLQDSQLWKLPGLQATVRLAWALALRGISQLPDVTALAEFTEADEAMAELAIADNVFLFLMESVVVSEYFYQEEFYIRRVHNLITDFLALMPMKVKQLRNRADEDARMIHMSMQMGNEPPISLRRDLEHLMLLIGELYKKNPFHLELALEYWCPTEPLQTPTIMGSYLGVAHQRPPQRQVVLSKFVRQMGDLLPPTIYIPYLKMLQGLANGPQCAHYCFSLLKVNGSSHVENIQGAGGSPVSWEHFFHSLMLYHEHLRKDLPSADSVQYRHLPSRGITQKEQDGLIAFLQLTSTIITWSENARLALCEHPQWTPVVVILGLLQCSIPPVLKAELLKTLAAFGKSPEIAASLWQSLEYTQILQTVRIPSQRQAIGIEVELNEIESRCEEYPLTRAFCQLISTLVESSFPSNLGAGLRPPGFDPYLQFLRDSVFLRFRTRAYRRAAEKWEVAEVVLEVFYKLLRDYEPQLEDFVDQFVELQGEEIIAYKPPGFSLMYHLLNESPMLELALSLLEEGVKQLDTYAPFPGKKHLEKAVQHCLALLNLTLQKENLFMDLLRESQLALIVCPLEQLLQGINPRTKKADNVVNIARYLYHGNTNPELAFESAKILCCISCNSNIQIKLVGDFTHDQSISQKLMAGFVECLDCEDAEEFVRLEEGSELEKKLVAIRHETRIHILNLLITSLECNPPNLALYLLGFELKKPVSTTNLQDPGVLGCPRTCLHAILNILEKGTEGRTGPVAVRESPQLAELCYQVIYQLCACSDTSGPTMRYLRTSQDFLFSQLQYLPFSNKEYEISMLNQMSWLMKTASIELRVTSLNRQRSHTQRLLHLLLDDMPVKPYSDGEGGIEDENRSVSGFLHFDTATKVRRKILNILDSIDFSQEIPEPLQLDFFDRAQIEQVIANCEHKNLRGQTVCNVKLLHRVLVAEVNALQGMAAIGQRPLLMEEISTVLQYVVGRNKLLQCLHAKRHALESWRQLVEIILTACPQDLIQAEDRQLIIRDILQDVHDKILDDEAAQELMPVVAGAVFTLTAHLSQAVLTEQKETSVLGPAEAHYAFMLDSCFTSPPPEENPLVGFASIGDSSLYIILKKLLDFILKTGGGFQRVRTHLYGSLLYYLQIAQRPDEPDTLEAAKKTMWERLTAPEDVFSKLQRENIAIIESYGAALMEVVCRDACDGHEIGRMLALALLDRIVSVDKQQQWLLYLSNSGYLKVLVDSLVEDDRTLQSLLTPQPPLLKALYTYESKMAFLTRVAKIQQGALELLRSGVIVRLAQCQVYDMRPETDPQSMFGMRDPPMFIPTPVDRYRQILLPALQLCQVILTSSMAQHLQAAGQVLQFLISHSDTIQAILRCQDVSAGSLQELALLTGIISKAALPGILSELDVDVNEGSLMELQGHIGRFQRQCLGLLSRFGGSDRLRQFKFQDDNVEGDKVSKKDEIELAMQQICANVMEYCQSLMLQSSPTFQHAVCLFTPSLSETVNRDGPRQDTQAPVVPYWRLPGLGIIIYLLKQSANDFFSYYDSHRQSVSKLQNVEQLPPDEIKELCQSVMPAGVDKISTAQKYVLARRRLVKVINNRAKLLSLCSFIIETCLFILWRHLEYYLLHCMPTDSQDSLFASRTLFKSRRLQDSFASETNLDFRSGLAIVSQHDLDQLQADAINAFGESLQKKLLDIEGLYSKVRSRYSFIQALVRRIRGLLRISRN
active: volasertib -0.35 | [7] -0.233
inactive: [1] -0.108 | [2] 0.079 | epoxomicin -0.071 | [3] -0.036 | [4] -0.013 | [5] 0.032 | rosiglitazone 0.041 | [6] -0.041 | saracatinib -0.003 | sotrastaurin -0.057 | alvocidib -0.127 | Tubastatin A 0.023 | [8] -0.024 | defactinib -0.132 | rucaparib -0.065 | [9] -0.012 | encorafenib 0.096 | [10] -0.038

OPA1 isoform 2 (UniProt O60313)
Sequence of UniProt O60313 (O60313 whole entry, looked up): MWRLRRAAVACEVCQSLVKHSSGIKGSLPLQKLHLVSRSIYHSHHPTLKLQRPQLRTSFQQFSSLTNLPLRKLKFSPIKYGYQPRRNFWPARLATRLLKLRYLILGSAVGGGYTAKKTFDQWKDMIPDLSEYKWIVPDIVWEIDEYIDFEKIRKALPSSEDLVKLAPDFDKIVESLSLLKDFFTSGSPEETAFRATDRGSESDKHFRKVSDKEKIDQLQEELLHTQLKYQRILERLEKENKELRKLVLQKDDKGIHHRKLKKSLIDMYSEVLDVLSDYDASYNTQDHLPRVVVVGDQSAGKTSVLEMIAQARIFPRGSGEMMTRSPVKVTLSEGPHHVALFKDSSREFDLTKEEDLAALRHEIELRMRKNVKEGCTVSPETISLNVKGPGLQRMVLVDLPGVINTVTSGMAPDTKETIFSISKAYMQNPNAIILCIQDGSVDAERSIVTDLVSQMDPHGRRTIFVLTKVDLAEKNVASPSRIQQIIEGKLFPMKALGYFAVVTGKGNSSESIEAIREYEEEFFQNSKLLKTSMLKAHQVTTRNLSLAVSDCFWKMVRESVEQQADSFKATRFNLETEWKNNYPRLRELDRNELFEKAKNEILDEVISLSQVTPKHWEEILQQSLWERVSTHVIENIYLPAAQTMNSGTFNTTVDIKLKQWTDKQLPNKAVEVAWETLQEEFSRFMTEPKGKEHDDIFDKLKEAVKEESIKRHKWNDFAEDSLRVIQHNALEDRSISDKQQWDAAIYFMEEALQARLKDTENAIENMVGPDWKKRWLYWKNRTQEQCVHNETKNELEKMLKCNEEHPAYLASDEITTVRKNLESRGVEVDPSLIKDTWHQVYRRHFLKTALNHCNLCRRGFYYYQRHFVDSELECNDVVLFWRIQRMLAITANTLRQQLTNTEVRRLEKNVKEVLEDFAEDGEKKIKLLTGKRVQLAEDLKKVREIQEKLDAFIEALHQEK
inactive: [1] -0.187 | volasertib -0.264 | [2] 0.039 | epoxomicin 0.027 | [3] -0.047 | [4] -0.081 | [5] 0.023 | rosiglitazone 0.07 | [6] -0.013 | saracatinib -0.072 | sotrastaurin -0.005 | alvocidib -0.047 | Tubastatin A 0.054 | [8] -0.047 | defactinib -0.024 | rucaparib -0.001 | [9] 0.064 | encorafenib 0.056 | [10] -0.047
active: [7] -0.347

MRPS24 (UniProt Q96EL2)
inactive: [1] -0.004 | volasertib 0.121 | [2] 0.126 | epoxomicin -0.067 | [3] -0.031 | [4] -0.095 | [5] 0 | rosiglitazone -0.026 | [6] -0.004 | [7] 0.07 | saracatinib -0.153 | sotrastaurin -0.124 | alvocidib -0.202 | Tubastatin A 0.024 | [8] 0.067 | defactinib 0.041 | rucaparib 0.153 | [9] 0.137 | encorafenib 0.08 | [10] -0.108

MRPS21 (UniProt P82921)
inactive: [1] 0.062 | volasertib -0.008 | [2] 0.063 | epoxomicin 0.064 | [3] -0.052 | [5] 0.058 | rosiglitazone 0.165 | [6] -0.205 | saracatinib -0.193 | sotrastaurin 0.036 | alvocidib -0.095 | Tubastatin A -0.056 | [8] 0.038 | defactinib -0.075 | rucaparib -0.016 | [9] 0.127 | encorafenib 0.045 | [10] -0.075

ORC5 (UniProt O43913)
Sequence of UniProt O43913 (O43913 whole entry, looked up): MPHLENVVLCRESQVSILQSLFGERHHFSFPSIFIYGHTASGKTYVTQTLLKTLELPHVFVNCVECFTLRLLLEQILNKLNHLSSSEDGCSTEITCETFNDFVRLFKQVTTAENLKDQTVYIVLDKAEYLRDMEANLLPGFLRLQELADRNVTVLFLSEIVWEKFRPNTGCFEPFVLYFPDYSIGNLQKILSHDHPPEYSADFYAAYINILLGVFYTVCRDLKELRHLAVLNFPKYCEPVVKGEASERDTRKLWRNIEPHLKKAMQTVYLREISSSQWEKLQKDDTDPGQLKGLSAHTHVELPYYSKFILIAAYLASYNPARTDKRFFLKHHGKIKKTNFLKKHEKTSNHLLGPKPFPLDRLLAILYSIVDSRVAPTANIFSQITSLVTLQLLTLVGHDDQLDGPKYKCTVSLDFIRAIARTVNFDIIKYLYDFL
inactive: [1] -0.196 | volasertib -0.42 | [2] 0.074 | [3] -0.071 | [4] -0.103 | [5] 0.105 | rosiglitazone 0.084 | [6] -0.029 | [7] -0.203 | saracatinib -0.081 | sotrastaurin 0.149 | alvocidib -0.195 | Tubastatin A 0.093 | [8] -0.097 | defactinib -0.182 | rucaparib 0.094 | [9] -0.009 | encorafenib 0.033 | [10] -0.05

NMU (UniProt P48645)
Sequence of UniProt P48645 (P48645 whole entry, looked up): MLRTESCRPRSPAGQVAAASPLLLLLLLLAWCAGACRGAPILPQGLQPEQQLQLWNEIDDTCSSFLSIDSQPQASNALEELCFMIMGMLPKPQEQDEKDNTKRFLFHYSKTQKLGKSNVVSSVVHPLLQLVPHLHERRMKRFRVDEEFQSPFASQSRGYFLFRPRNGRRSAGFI
inactive: [1] 0.094 | volasertib 0.072 | [2] 0 | epoxomicin 0.077 | [3] -0.044 | [4] 0.008 | [5] -0.017 | rosiglitazone -0.021 | [6] -0.008 | [7] 0.271 | saracatinib -0.017 | alvocidib 0.044 | Tubastatin A 0.149 | [8] -0.055 | defactinib -0.08 | rucaparib -0.076 | [9] -0.09 | encorafenib 0.034 | [10] -0.042
